Assay outcomes deposited in PubChem by National Center for Advancing Translational Sciences (NCATS).
Only some compounds are listed: those with a hit (about 3.4% of all), similar ones and a draw of the others.
VDR inh – blocks the human vitamin D receptor. AID 504847. Potency, µM, without a hit: max response, negative = inhibition, actives largely listed as inhibitors. 400,000 tested, 0.93% active. VDR-SRC2-3 peptide fluorescence polarization, 2 h. P11473; note: % is set by controls: 0 for no effect and ±100 for the full control effect
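Compounds are added to VDR with labelled SRC2-3 coactivator peptide and held 2 h at room temperature. Inhibition of the VDR–peptide interaction is then read as a change in fluorescence polarization.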
PKM2 act – increases activity of human pyruvate kinase M2 | P14618 | 260,000 tested, 0.34% active | Potency, µM (highest dose often 57.5 µM), for inactives: at the top dose activation, usual class: activators | AID 1631 | purified PKM2, Kinase-Glo ATP luminescence, activation; response scale: 0% is enzyme alone, no compound; note: % is set by controls: 0 for no effect and ±100 for the full control effect; nearly all actives have a fitted effect of over 55% in size
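Kinase-Glo luminescence reports ATP generated from ADP (0.1 mM) and PEP (0.5 mM) by purified hPK-M2 after 1 h at room temperature, pH 7.2 imidazole buffer; intermediate enzyme activity allows detecting inhibitors and activators.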
KAT2A inh – blocks human GCN5L2 histone acetyltransferase | Potency, µM (series often up to 58.9 µM), without a hit: at the highest dose activity change, negative = inhibition, most hits filed as inhibitors | 390,000 tested, 0.21% active | GCN5L2 HAT assay, ThioGlo1 CoA-SH fluorescence; note: % is set by controls: 0 for no effect and ±100 for the full control effect
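GCN5L2 (20nM final) in 50mM HEPES, 0.1mM EDTA pH 7.5, 0.01% Tween-20 was preincubated 15 min at room temperature with compound, then given ThioGlo1 (50uM), H3(1-25) peptide (75uM) and acetyl-CoA (70uM); CoA-thiol fluorescence (Ex340/Em540) was read at 0 and 20 min.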
PLK1 PBD block – blocks phosphopeptide binding to human PLK1 polo-box domain; P53350; 360,000 tested, 2.8% active; Plk1 PBD binding of FITC phosphopeptide, fluorescence polarization; Potency, µM, for the others: max response, negative = inhibition, actives largely listed as inhibitors; note: series mostly up to about 57 µM; % is set by controls: 0 for no effect and ±100 for the full control effect; nearly all actives have a fitted effect of over 65% in size
GLS inhibitor – inhibitors of human glutaminase (GLS); O94925; GLS enzymatic activity, qHTS titration; Potency, µM (highest dose often 45.5 µM), for the others: at the highest dose activity change, negative = inhibition, actives largely listed as inhibitors; 410,000 tested, 0.21% active; AID 624170; note: % is set by controls: 0 for no effect and ±100 for the full control effect
Target sequence (O94925 whole entry, looked up): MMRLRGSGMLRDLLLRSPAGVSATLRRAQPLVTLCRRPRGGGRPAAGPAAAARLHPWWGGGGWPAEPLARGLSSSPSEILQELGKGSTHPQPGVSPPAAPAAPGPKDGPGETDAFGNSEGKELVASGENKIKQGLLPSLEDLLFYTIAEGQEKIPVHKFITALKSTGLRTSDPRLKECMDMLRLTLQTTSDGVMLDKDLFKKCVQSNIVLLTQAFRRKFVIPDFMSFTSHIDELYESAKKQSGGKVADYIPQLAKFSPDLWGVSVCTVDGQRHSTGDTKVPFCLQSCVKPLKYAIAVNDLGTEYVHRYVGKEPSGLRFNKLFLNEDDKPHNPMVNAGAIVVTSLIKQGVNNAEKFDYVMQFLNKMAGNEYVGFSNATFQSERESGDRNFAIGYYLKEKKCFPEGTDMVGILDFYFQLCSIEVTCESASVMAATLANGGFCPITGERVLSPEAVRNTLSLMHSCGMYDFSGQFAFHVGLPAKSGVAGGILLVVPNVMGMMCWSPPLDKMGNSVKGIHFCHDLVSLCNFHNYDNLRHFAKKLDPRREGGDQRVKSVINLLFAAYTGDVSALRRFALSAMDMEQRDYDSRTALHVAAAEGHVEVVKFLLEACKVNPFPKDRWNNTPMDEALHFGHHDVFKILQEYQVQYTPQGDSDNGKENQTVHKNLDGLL
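Human kidney-isoform GLS in 45 mM KH2PO4 pH 8.2, 0.02% Tween-20, with compound, started with 1mM L-Glutamine (added stock). Glutamate oxidase/HRP/Amplex red coupled fluorescence read at start and after 30 min at RT.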
Mito fusion act – blocks mitochondrial division or promotes mitochondrial fusion. Potency, µM (series often up to 46.1 µM), for the others: at the highest dose growth rescue (activation), actives largely listed as activators. 320,000 tested, 0.23% active. AID 485298. S. cerevisiae fusion-defective mutant growth rescue, CellTiterGlo 48 h; note: % of control where 0% means no effect; nearly all actives have a fitted effect of over 45% in size
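Luminescent cell viability in 1536-well qHTS format served as the measure of rescued growth in ts fusion-mutant S. cerevisiae cultured on non-fermentable YPEG for 48 hours at 37C.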
* hit, by the source's call; ? = inconclusive; / = not tested or not shown; ! = not confirmed by another sample; [ ] = remark or other dose. Calls come from the whole dose curve; as a rule, active = well fitted curve in the direction sought with a large enough effect; inconclusive = small, poorly fitted or top-dose-only effect, or another doubt; inactive = no such curve, though single readings can be large; an effect the other way counts as inactive or inconclusive. Potency is the fitted concentration of half-maximal effect.

SMILES | VDR inh | PKM2 act | KAT2A inh | PLK1 PBD block | GLS inhibitor | Mito fusion act
CC(Sc1nc(-c2ccccc2)cc(C(F)(F)F)n1)C(=O)Nc1sc2c(c1C#N)CCC2 (stereo unspecified) | 3% | 0% | -13% | 24µM* | 2% | -4%
Cc1ccc(-n2c(SCC(=O)NCC3CCCO3)nnc2-c2ccoc2C)cc1 (stereo unspecified) | 7% | -8% | 0% | -19% | -1% | -1%
CCn1c(=S)sc2c(=O)n(-c3ccccc3)c(=S)[nH]c21 | -9% | 9% | -15% | -15% | 1% | 2%
O=C(Oc1ccc[nH]c1=O)C1CC1 | / | / | / | 0% | -3% | /
O=C(N=Nc1c(O)n(Cc2ccccc2)c2ccccc12)c1ccc(O)cc1 | -19% | -4% | -1% | -2% | -18% | 0%
COc1cc(C)nc(Nc2nc(C)c(C(C)=O)s2)n1 | -14% | -4% | -7% | 3µM* | ? | 2%
CC(C)(C)c1ccc(C(=O)NCc2nnc(SCC(=O)N3CCCC3)o2)cc1 | / | / | / | -11% | -5% | /
CCC(=O)OCC(=O)Nc1ccc(OC)cc1[N+](=O)[O-] | 6% | 1% | -6% | -14% | -3% | 4%
CN(Cc1ccco1)c1cc(-c2cccc(C#N)c2)ncn1 | ? | / | -5% | / | / | /
CC(C)[C@H](NC(=O)C1CC(=O)N(c2ccc(F)cc2)C1)C(=O)N1CCCCC1 (stereo partly specified) | ? | / | 0% | 3.4µM* | ? | -4%
Cc1sc2nc(SCc3ccc(C(=O)O)cc3)n(Cc3ccco3)c(=O)c2c1C | 89µM* | -3% | -2% | 27µM* | -15% | 17%
CN(C)CC1CCC/C(=C\c2ccc(OC(=O)c3ccc(Cl)cc3)cc2)C1=O (stereo unspecified) | ? | / | / | ? | 7% | /
CN(C(=O)c1cnc(N2CCOCC2)c2ccccc12)c1ccccc1F | 7% | / | 0% | / | 7% | /
O=C(O)c1cc(-c2ccco2)nc2ccccc12 | 79µM* | 7% | ? | ? | ? | -2%
FC(F)(F)c1ccccc1Cc1c(-c2cccc(Cl)c2)nc2ccc(Br)cn12 | / | / | / | 4% | 3% | /
C=C/C1=C/Cc2ccccc2[C@H](C[N+](=O)[O-])C(C(C)=O)(C(=O)OC)C1 (stereo partly specified) | -5% | / | / | / | / | /
CC(=O)Oc1ccc(C2(c3ccc(OC(C)=O)cc3)Oc3ccccc3NC2=O)cc1 | / | / | / | / | 4% | /
CCOc1ccccc1NC(=O)CCS(=O)(=O)c1ccc2c(c1)CCN2C(C)=O | -5% | 6%[0.46 µM] | -6% | 21µM* | -1% | -3%
COc1ccc2oc(=O)c(/C(C)=N/Nc3ccccc3)cc2c1 | -5% | 5% | -20% | 19µM* | -6% | 10%
CCOc1cc(/C=C(\C#N)C(N)=O)ccc1OS(=O)(=O)c1ccccc1 | -14% | 14µM* | -7% | -12% | -11% | 2%
Cn1cc(-c2ccc(C(=O)Nc3cccc(Oc4ccccc4)c3)c3occc23)cn1 | / | / | / | -2% | 4% | /
O=C(CCOc1ccccc1)N1CCN(S(=O)(=O)c2ccccc2F)CC1 | 0% | / | -2% | -3% | 7% | 3%
CCOC(=O)c1c(-c2cccs2)csc1NC(=O)CSc1ncn[nH]1 | -13% | 28µM* | -16% | ? | -1% | 6%
CCCCc1ccc(NC2=NCC(=O)N2CCc2ccccc2)cc1 | 20% | -2% | 2% | -1% | 3% | -6%
COc1ccc(OC)c(CNC(=O)c2ccc(Sc3ccc(C)cc3)c(N)c2)c1 | 1% | / | 0% | / | 2% | /
SMILES | VDR inh | PKM2 act | KAT2A inh | PLK1 PBD block | GLS inhibitor | Mito fusion act
O=C(CN1C(=O)c2cccc3cccc1c23)Nc1cccnc1 | 7% | -5% | -11% | 30µM* | -1% | 4%
CC(C)(C)S(=O)(=O)/C(C#N)=C/c1sccc1C1OCCO1 | ? | -3% | -10% | 21µM* | -20% | 0%
C=CCN1C(=O)S/C(=C/c2ccc(Sc3nc4ccccc4[nH]3)o2)C1=O | 12% | 19% | -10% | -8% | -8% | 22µM*
O=Cc1cc(OCc2ccccc2)ccc1[B-](F)(F)F | 20µM* | / | / | -17% | 25% | /
CCN=c1scc(C)n1/N=C/c1ccc(O)c(O)c1O | -12% | ? | -6% | 6.7µM* | -17% | -2%
S=c1[nH]c2ccccc2n1Cc1ccccc1 | ? | -1% | -13% | 8.4µM* | -18% | -8%
CC1CCN(C(=S)c2ccc([N+](=O)[O-])cc2)CC1 | ? | 7% | 21% | 24µM* | -16% | 2%
O=C(NCCCc1ccccc1)c1cc(COc2ccc(F)cc2Cl)on1 | ? | / | -3% | 30µM* | 16% | 17%
C/C=C/C1=Cc2ccccc2C(CC(=O)OC)N1C(=O)OC (stereo unspecified) | / | -10%[11.5 µM] | / | / | / | /
Cc1noc(C)c1-c1cncnc1N1CCN(C)CC1 | 32µM* | / | -8% | / | / | /
CCn1nc(C)c(CN2CCC(n3nccc3NC(=O)Cc3ccccc3)CC2)c1C | 0% | -11% | -9% | -6% | 7% | -27%
COc1cc(-c2nc(S(=O)(=O)c3ccc(C)cc3)c(N3CCOCC3)o2)cc(OC)c1OC | 79µM* | -2% | -27% | -14% | 9% | -6%
COc1ccc(-c2nc(CN3CCCC(C(=O)NC4CCCC4)C3)c(C)o2)cc1 (stereo unspecified) | 2% | 4% | -12% | -1% | 3% | -3%
NS(=O)(=O)c1ccc(NC(=S)NC2CC2)cc1 | -4% | 0% | 2% | ? | 9% | 3%
COC(C(=O)C(O)C(C)O)C1Cc2cc3cc(OC4CC(OC5CC(O)C(O)C(C)O5)C(O)C(C)O4)c(C)c(O)c3c(O)c2C(=O)C1OC1CC(OC2CC(OC3CC(C)(O)C(O)C(C)O3)C(O)C(C)O2)C(O)C(C)O1 (stereo unspecified) | ? | / | 0% | / | / | /
COc1ccccc1C(=O)N/C(=C/c1cccc([N+](=O)[O-])c1)C(=O)Nc1cccc(C(=O)O)c1 | ? | 0% | -5% | 30µM* | -15% | -5%
Cc1ccc(-c2nn(C)c(=O)c3ccccc23)cc1CNC(=O)CSc1nc2ccccc2o1 | -3% | 0% | -10% | 27µM*! | 66% | 4%
O=S(=O)(c1cnc2ccccc2c1)N1CCN(c2nc(-c3cccs3)nc3ccccc23)CC1 | -3% | / | / | / | / | /
Nc1ncnc2c1nc(Br)n2[C@H]1O[C@H]2COP(=O)(O)O[C@H]2[C@@H]1O | -1% | / | -6% | / | / | /
CC(=O)N1c2ccc(S(=O)(=O)N3CCC(C(=O)NCc4ccc(C)cc4)CC3)cc2CC1C (stereo unspecified) | -8% | / | -2% | -9% | 2% | -1%
